Sampled rows, rich in hits. Any-hit rate of the full collection: about 2.8%.
BRCA1 expr up = increases BRCA1 expression | AID 624202 | MCF7-BRCA1-FFLuc reporter, luminescence, 48 h; response scale: scaled: vehicle 0%, 10 µM genistein 100% | Potency, µM (series often up to 46.1 µM), hits mostly activators | actives 1.1% (n = 380,000); further: nearly all actives have a fitted effect of over 80% in size
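Compounds are tested at multiple concentrations on MCF7 BRCA1-luciferase reporter cells seeded at 2000 per well; after 48 h, a single luminescence end-point is taken and curves fitted to the normalized data.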
GLP-1R agonist = activates the human GLP-1 receptor | Potency, µM (doses to about 45.6 µM), usual class: activators | HEK293 GLP-1R CRE-luciferase, luminescence, 4-6 h; cells express a hypersensitive GLP-1R form | P43220 | AID 624172 | actives 0.007% (n = 380,000)
Target sequence (P43220 whole entry, looked up): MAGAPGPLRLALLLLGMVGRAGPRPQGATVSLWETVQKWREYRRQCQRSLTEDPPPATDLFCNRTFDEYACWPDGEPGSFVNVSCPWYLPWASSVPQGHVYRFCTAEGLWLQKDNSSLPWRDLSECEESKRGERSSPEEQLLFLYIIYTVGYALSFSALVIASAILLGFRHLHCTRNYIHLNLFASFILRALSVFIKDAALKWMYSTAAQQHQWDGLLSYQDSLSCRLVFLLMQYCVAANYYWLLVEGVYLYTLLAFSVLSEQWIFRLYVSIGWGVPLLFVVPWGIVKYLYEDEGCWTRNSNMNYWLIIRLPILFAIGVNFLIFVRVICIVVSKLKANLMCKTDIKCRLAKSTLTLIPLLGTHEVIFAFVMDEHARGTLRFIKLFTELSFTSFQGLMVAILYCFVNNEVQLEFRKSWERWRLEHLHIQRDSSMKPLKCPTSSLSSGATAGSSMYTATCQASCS
Mito fusion yeast = blocks mitochondrial division or promotes mitochondrial fusion; actives 0.23% (n = 320,000); Potency, µM (titrated, usually from 46.1 µM), hits mostly activators; S. cerevisiae fusion-defective mutant growth rescue, CellTiterGlo 48 h; further: nearly all actives have a fitted effect of over 45% in size
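Luminescent cell viability in 1536-well qHTS format served as the measure of rescued growth in ts fusion-mutant S. cerevisiae cultured on non-fermentable YPEG for 48 hours at 37C.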
GLP1R cytotox = cytotoxicity counter-screen for GLP-1 receptor inverse agonists | HEK293 cAMP-luciferase reporter cells, luminescence, 24 h | Potency, µM (titrated, usually from 38.3 µM), usual class: inhibitors | actives 0.13% (n = 410,000);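 further: loss of luciferase light is scored as toxicity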
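To flag toxic compounds, the library was rerun on cells for 24 hr at 37 deg C and 5% CO2. Viability-linked luminescence was captured 12 min after adding luciferase detection reagent.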
GLP1R inv ag = inverse agonists of human GLP-1 receptor; P43220; HEK293 GLP-1R CRE-luciferase, luminescence, 24 h; GLP-1R form is constitutively active; Potency, µM (series often up to 38.3 µM), most hits filed as inhibitors; actives 1.6% (n = 410,000); further: nearly all actives have a fitted effect of over 55% in size
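Stable HEK293 clone (constitutively active GLP-1R + cAMP-response luciferase); 200 cells/uL plated, 12 h pre-culture, compound 24 hr, 37 deg C/5% CO2; detection reagent 12 min RT; luminescence.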
A number is an active result; . = inactive; ? = inconclusive; / = no result shown. The call rests on the fitted dose curve; in most records, active means well fitted curve in the direction sought with a large enough effect; inconclusive means small, poorly fitted or top-dose-only effect, or another doubt; inactive means no such curve, though single readings can be large; an effect the other way counts as inactive or inconclusive.

SMILES	BRCA1 expr up	GLP-1R agonist	Mito fusion yeast	GLP1R cytotox	GLP1R inv ag
COc1ccc(-c2cccc(C3CC=CC4C3C(=O)N(Cc3ccccc3)C4c3ccc(C(F)(F)F)cc3)c2)cc1 (configuration not stated)	.	.	.	.	?
O=C(CCc1nnc(C2CCCCC2)o1)N1CCN(Cc2ccccc2)CC1	.	.	.	.	.
CC(C)CCNC(=S)NC1CCCC1	.	.	.	.	.
O=C(COc1cccc(NC(=O)c2cccc([N+](=O)[O-])c2)c1)c1ccc(Br)cc1	.	.	.	.	3.2µM
O=C(O)CN1C(=O)/C(=C\c2ccccc2OCc2ccc(Cl)cc2)SC1=S	.	.	.	.	?
CC(C)CCN(CCC(C)C)CC(O)Cn1c2ccccc2c(=O)c2ccccc21 (configuration not stated)	.	.	.	.	.
CCN(Cc1ccc(OC)c(F)c1)C(=O)C1CCCO1 (configuration not stated)	.	.	.	.	.
CCOc1ccc(C2C=C(c3ccccc3)Nc3nnnn32)cc1 (configuration not stated)	7.08µM	.	.	.	.
Cc1cc(C)c(NC(=O)c2sc3nc4c(cc3c2N)C(=O)CC(C)(C)C4)c(C)c1	.	.	13µM	.	?
CC(C)CCn1c(NCCc2ccccc2)nc2c1c(=O)n(C)c(=O)n2C	.	.	17.8µM	.	?
CCOc1cc(C2NN=C(c3ccc(C)cc3)S2)ccc1O (configuration not stated)	?	.	?	.	.
O=c1c2c3c(sc2nc2n1N=C(c1cccs1)CS2)CCCC3	1.26µM	.	.	.	.
Cc1ccc(NC(=O)N2CCN(S(=O)(=O)c3ccccc3)CC2)cc1	.	.	.	.	.
O=C(Nc1ccc(S(=O)(=O)N2CCCCC2c2cccnc2)cc1)c1ccc(Br)cc1 (configuration not stated)	/	/	/	.	10µM
Cc1ccc(Nc2ncnc3nc[nH]c23)cc1	11µM	/	/	/	/
Cc1noc(C)c1S(=O)(=O)Nc1ccccc1Oc1ccccc1	.	.	.	.	?
Cc1cccc(NC(=S)NC(=O)c2cccs2)n1	.	?	.	?	10µM
c1ccc(CO/N=C(\c2ccc(C3CC3)nc2)C2CC2)cc1	.	.	.	.	7.94µM
COc1ccc(CNC(=O)CN2CCC(C(=O)c3ccc(OC)cc3)CC2)cc1	.	.	.	?	10µM
Cc1ccc(OCc2cc(C(=O)N(C)CCc3ccccn3)no2)cc1C	8.9µM	.	?	.	?
CCn1c(SCC(=O)Nc2nc(-c3ccccc3)cs2)nnc1-c1ccccc1	.	.	.	.	10µM
N=C1C(c2nc3ccccc3s2)=C(O)CN1Cc1ccccc1	.	.	.	?	.
CCOc1ccc(C2c3c(oc4ccc(C)cc4c3=O)C(=O)N2Cc2ccc3c(c2)OCO3)cc1OC (configuration not stated)	/	/	/	.	.
Cc1cccc(C(=O)C2CCOC(C)(C)C2)c1 (configuration not stated)	.	.	.	.	?
Cc1ccc(N=Nc2c(C)[nH]n(C(N)=S)c2=O)cc1C	.	.	.	?	0.501µM
SMILES	BRCA1 expr up	GLP-1R agonist	Mito fusion yeast	GLP1R cytotox	GLP1R inv ag
COc1ccc(C(=O)Nn2c(SCc3cccc([N+](=O)[O-])c3)nc3ccccc3c2=O)cc1	.	.	.	.	5.6µM
CC(NC(=O)C1CCCN(S(=O)(=O)N2CCOCC2)C1)c1ccccc1 (configuration not stated)	.	.	.	.	.
CCC(C)(C)NC(=O)c1ccccc1Oc1ccccc1	.	.	.	.	14.1µM
CCc1ccc(OCC(=O)Nc2ccc(-c3cc4ccccc4oc3=O)c(OC)c2)cc1	.	.	?	.	?
CCOC(=O)C1(CC2CC2)CCN(C(=O)c2cc(OC)nc3ccccc23)CC1	.	?	.	.	?
Cc1ccc(NS(=O)(=O)c2cc(Br)cc3c2N(C(=O)C2CC2)CC3)cc1C	/	/	/	.	?
COc1ccc2c(-c3cc4ccc(OCc5ccc(F)cc5)cc4oc3=O)cc(=O)oc2c1	.	.	.	.	.
CN1CCCC(CN2c3ccccc3Sc3ccccc32)C1 (configuration not stated)	.	.	.	.	10µM
Fc1ccc(C(NCCc2ccc(Cl)cc2)c2nnc(-c3ccccc3)o2)c(Cl)c1 (configuration not stated)	/	/	/	.	10µM
O=C(CN1CCOCC1)Nc1ccc(OCc2ccccc2)cc1	.	.	.	.	.
CCOc1nc(Nc2ccccc2F)nc(OCC)n1	.	.	.	.	.
COc1cccc(NC(=O)CC(=O)c2ccc([N+](=O)[O-])cc2)c1	11µM	.	.	.	.
COc1ccc(NC(=O)CSc2nnc(C)n2Cc2ccccc2)cc1	.	.	.	.	.
CC(=O)Nc1ccc(N=Nc2c(C)[nH]n(C(N)=S)c2=O)cc1	10µM	.	.	.	.
Cc1nc(SCC(=O)c2c[nH]c3ccccc23)n[nH]1	.	.	.	.	.
CCN(c1ccccc1)S(=O)(=O)c1ccc(-c2cc(C)no2)s1	/	/	/	.	?
O=C(CN1C(=O)NC2(CCCCCC2)C1=O)c1ccc2c(c1)OCCO2	2.82µM	.	.	.	?
O=c1c2ccccc2nc(SCCN2CCCCC2)n1CCc1ccccc1	.	.	.	.	?
O=C1NCC(c2ccccc2)C1C(=O)N/N=C\c1ccc(-c2ccc(Cl)c(Cl)c2)o1 (configuration not stated)	.	.	.	?	10µM
O=C(CSc1ccc([N+](=O)[O-])cn1)Nc1ccc2c(c1)OCCO2	.	.	.	.	.
O=C1NCC(c2ccccc2)C1C(=O)N/N=C/c1ccc(Cl)s1 (configuration not stated)	.	.	.	.	.
O=c1[nH]cccc1-c1nc2ccccc2[nH]1	8.91µM	.	.	.	.
Cn1c(Sc2ccc(Br)cc2)c(C=O)c2ccccc21	.	.	.	.	4.47µM
COc1ccc(NC(=O)C(=O)Nc2cccc3cccnc23)cc1OC	.	.	.	.	.
Cc1cc(SCC(=O)N/N=C/c2ccc(O)cc2O)c(C)cc1Br	.	.	.	.	7.9µM
Clc1ccc(CN2CCC(c3nc4ccc(Cl)cc4[nH]3)CC2)cc1	.	.	.	?	7.94µM
C[C@@]12CCC=C[C@H]1[C@H](c1ccc(/C=C/c3ccccc3)cc1F)N(Cc1ccccc1)C2=O	.	.	.	.	7.94µM
Cc1ccc(CNC(=O)Nc2ccccc2)cc1	3.55µM	.	.	.	.
COc1ccc(NC(=O)CN(C)CC(=O)Nc2cccc(F)c2)cc1Cl	.	.	.	.	10µM
O=C(Nc1nc(-c2ccccc2)cs1)C1CCCCN1S(=O)(=O)c1ccc(Cl)cc1 (configuration not stated)	.	.	18µM	.	?

Compound activity (PubChem)
